From PubChem BioAssay (EPA / NIEHS) come the findings set out here.

For experiment [1], the target named is guinea pig Opioid, Kappa 1 Receptor (OpiateK), OPRK1 (gene 100135587) (UniProt P41144). As to the kind of experiment: NVS_GPCR_gOpiateK: NovaScreen (NVS) G Protein-Coupled Receptor Assay for guinea pig Opioid, Kappa 1 Receptor (OpiateK) (AID 2283252).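 Note: radioligand displacement from kappa opioid receptor in guinea pig cerebellar membranes; active means reduced radioligand binding relative to DMSO.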 Summed up:
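Guinea pig cerebellar membranes, radioligand displacement with filter-based scintillation counting, 2 h after dosing. Primary screen single concentration 25 uM in duplicate; actives retested in concentration series; loss of binding fitted versus DMSO.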

Experiment [2] concerns the target Muscarinic acetylcholine receptor M2 (Homo sapiens) (UniProt P08172). The experiment is described as follows: NVS_GPCR_hM2: NovaScreen (NVS) G Protein-Coupled Receptor Assay for human Muscarinic, M2 Receptor (AID 2283273). Summed up: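 Radioligand displacement on human M2 receptor membranes from CHO cells, 1 h incubation, filtration with scintillation counting. Primary screen in duplicate at 25 uM; actives retested in concentration series; loss of signal fitted versus DMSO.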

Experiment [3] has as its target human Neurokinin, NK2 Receptor, TACR2 (gene 6865) (UniProt P21452). As to the kind of experiment: NVS_GPCR_hNK2: NovaScreen (NVS) G Protein-Coupled Receptor Assay for human Neurokinin, NK2 Receptor (AID 2283278).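 Note: actives reduce bound radioligand signal relative to DMSO baseline.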 Summed up: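 Filter-based scintillation counting measured radioligand bound to receptor extracted from CHO cells, 4 hours after compound addition. Chemicals screened first at 25 uM in duplicate, with actives retested in concentration series relative to DMSO.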

The target in experiment [4] is Sodium channel protein type 1 subunit alpha (Rattus norvegicus) (UniProt P04774). As to the kind of experiment: NVS_IC_rNaCh_site2: NovaScreen (NVS) Ion Channel Assay for rat Sodium Channel, Site 2 (NaCh) (AID 2283322).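 Note: hit means loss of radioligand binding signal relative to DMSO so AC50 marks displacement.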 Summed up:
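Membranes: rat forebrain. Format: competitive radioligand displacement, filter separation, scintillation readout, 1 h exposure. Primary screen in duplicate at 25 uM; actives retested in concentration series.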

Experiment [5] addresses D(1A) dopamine receptor (Homo sapiens) (UniProt P21728). The experiment is described as follows: NVS_GPCR_hDRD1: NovaScreen (NVS) G Protein-Coupled Receptor Assay for human Dopamine Receptor D1 (DRD1) (AID 2283269). Summed up: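 HEK293-derived receptor preparation; radioligand competitive displacement; 1 h; filtration + scintillation counting. DMSO = negative control/baseline. Primary: 25 uM, duplicate; secondary: concentration–response for actives.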

The target in experiment [6] is human Opioid Receptor Mu (Opiate Mu), OPRM1 (gene 4988) (UniProt P35372). The experiment is described as follows: NVS_GPCR_hOpiate_mu: NovaScreen (NVS) G Protein-Coupled Receptor Assay for human Opioid Receptor Mu (Opiate Mu) (AID 2283290).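 Note: hits lower bound tracer signal versus DMSO meaning displacement of the ligand.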 In outline: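 CHO-derived receptor protein, cell-free; radioligand displacement, filtration + scintillation counting, read at 2.5 h. DMSO = negative control/baseline. Primary: 25 uM single conc, duplicate; secondary: concentration series.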
Chain of human Opioid Receptor Mu (Opiate Mu), OPRM1 (gene 4988) (P35372 whole entry, looked up): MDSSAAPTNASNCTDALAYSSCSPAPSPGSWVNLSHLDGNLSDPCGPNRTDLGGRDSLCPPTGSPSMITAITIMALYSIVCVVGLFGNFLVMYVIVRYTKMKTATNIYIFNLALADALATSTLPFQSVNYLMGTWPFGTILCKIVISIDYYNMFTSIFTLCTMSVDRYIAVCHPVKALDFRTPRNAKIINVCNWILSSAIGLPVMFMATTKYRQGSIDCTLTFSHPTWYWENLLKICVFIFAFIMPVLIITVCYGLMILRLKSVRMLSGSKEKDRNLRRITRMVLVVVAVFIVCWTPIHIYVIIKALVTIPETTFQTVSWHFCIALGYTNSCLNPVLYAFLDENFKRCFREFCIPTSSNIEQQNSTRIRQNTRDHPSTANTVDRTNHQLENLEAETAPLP

For experiment [7], the target named is human Thromboxane A2 Receptor (TXA2), TBXA2R (gene 6915) (UniProt P21731). As to the kind of experiment: NVS_GPCR_hTXA2: NovaScreen (NVS) G Protein-Coupled Receptor Assay for human Thromboxane A2 Receptor (TXA2) (AID 2283282).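 Note: actives reduce bound radioligand signal relative to DMSO baseline.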 In outline: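 Human platelet-derived receptor preparation incubated with test chemical and radiolabelled ligand for 1 hour, cell-free. Bound label was separated by filtration and counted; displacement relative to DMSO controls gave activity, screened at 25 uM, then titrated.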
Chain of human Thromboxane A2 Receptor (TXA2), TBXA2R (gene 6915) (P21731 whole entry, looked up): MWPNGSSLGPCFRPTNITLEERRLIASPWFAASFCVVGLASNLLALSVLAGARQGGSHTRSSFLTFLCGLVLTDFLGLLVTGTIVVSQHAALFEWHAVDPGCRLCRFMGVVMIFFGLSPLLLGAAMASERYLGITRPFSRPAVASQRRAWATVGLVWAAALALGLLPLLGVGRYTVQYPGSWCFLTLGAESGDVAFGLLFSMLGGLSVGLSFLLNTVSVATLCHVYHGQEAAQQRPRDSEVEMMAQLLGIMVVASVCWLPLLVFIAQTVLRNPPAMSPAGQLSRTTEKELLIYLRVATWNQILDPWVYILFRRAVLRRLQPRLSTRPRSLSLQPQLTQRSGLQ

Experiment [8] concerns the target Estrogen receptor (Homo sapiens) (UniProt P03372). The experiment is described as follows: OT_ER_ERaERa_1440: Odyssey Thera (OT) 24-hour HEK293T Protein-Complementation Assay for Estrogen Receptor-alpha/-alpha Homodimer (AID 2283349).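 Note: hits raise fluorescence above DMSO for agonists and antagonists alike.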 In outline:
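HEK293T cells stably expressing the human ER alpha ligand-binding domain (aa 310-547) as a homodimer PCA were dosed for 24 hours. Fluorescence intensity was read by laser scanning cytometry, and gain of signal was fitted relative to DMSO vehicle.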

For experiment [9], the target named is rat Neonicotinoid receptor (NNR), Chrna7 (gene 25302) (UniProt Q05941). As to the kind of experiment: NVS_LGIC_rNNR_BungSens: NovaScreen (NVS) Ligand-Gated Ion Channel Assay for rat Neonicotinoid receptor (NNR) (AID 2283315). Summed up:
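Radioligand displacement binding on rat cortical membranes, 2.5 h incubation, filtration and scintillation counting. Loss of specific binding fitted relative to DMSO.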

Experiment [10] concerns the target rat Adrenergic Receptor, Alpha 2 (Adra2), Non-selective Binding, Adra2a (gene 25083) (UniProt P22909). As to the kind of experiment: NVS_GPCR_rAdra2_NonSelective: NovaScreen (NVS) G Protein-Coupled Receptor Assay for rat Adrenergic Receptor, Alpha 2 (Adra2), Non-selective Binding (AID 2283299). In outline: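 Rat cortical membranes, radioligand competitive displacement read by filter-based scintillation counting 1.25 hours after dosing. Primary screen in duplicate at 25 uM; actives followed up in concentration series.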

Experiment [11] has as its target human Peripheral-type Benzodiazepine Receptor (PBR), TSPO (gene 706) (UniProt P30536). As to the kind of experiment: NVS_MP_hPBR: NovaScreen (NVS) Membrane Protein Assay for human Peripheral-type Benzodiazepine Receptor (PBR) (AID 2283331).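 Note: hits reduce radioligand binding relative to DMSO baseline.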 In outline:
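Radioligand displacement on human colonic cell membranes, 1 h incubation; bound radioactivity by filtration and scintillation counting. Primary screen in duplicate at 25 uM single concentration, actives followed up in concentration series; loss of binding versus DMSO.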

In experiment [12] the target is rat Peripheral-type Benzodiazepine Receptor (PBR), Tspo (gene 24230) (UniProt P16257). As to the kind of experiment: NVS_MP_rPBR: NovaScreen (NVS) Membrane Protein Assay for rat Peripheral-type Benzodiazepine Receptor (PBR) (AID 2283335). Summed up:
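Rat kidney membranes; radioligand binding with displacement, filter-based scintillation counting, 1 h incubation. Primary screen in duplicate at 25 uM, actives followed in concentration series; loss of binding vs DMSO.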

The target in experiment [13] is bovine Estrogen Receptor (ER), ESR1 (gene 407238) (UniProt P49884). The experiment is described as follows: NVS_NR_bER: NovaScreen (NVS) Nuclear Receptor Binding Assay for bovine Estrogen Receptor (ER) (AID 2283345).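 Note: actives lower the bound radioligand count which means they displace the ER ligand.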 Summed up: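 Scintillation counting of displaced radioligand gave the readout; bovine uterine membrane extract supplied the receptor. Measured 18 h post-dose, normalized to DMSO baseline. Single 25 uM duplicate screen preceded concentration-response follow-up.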
Chain of bovine Estrogen Receptor (ER), ESR1 (gene 407238) (P49884 whole entry, looked up): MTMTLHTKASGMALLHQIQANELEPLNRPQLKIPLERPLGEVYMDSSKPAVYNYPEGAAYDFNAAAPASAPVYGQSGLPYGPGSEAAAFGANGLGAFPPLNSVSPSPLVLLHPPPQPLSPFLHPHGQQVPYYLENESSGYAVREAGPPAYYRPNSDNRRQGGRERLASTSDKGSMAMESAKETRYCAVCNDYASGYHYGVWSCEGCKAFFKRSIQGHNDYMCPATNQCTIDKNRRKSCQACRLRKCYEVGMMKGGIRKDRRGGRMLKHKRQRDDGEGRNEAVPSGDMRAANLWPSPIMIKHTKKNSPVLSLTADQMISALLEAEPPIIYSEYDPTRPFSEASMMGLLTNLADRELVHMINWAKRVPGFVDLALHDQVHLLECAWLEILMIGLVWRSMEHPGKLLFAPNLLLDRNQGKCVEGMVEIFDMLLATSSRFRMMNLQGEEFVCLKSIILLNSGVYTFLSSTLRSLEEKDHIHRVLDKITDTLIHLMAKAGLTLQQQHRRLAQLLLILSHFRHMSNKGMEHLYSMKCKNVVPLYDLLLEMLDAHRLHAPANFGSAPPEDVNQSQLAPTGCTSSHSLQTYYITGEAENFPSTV

Experiment [14] concerns the target Estrogen receptor (Homo sapiens) (UniProt P03372). As to the kind of experiment: NVS_NR_hER: NovaScreen (NVS) Nuclear Receptor Binding Assay for human Estrogen Receptor (ER) (AID 2283348). Summed up:
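Radioligand competitive displacement binding to estrogen receptor from MCF7 extract, cell-free; 18 h after dosing, scintillation read-out. Primary screen in duplicate at 25 uM; actives followed up in concentration series; loss of signal vs DMSO.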

In experiment [15] the target is human Adenosine A2a Receptor (AdoRA2a), ADORA2A (gene 135) (UniProt P29274). As to the kind of experiment: NVS_GPCR_hAdoRA2a: NovaScreen (NVS) G Protein-Coupled Receptor Assay for human Adenosine A2a Receptor (AdoRA2a) (AID 2283256). In outline:
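Radioligand displacement on HEK293-derived membrane protein, cell-free; filter-based scintillation counting 1.5 hours after dosing, loss of signal vs DMSO. Single-point duplicate screen at 25 uM, actives retested in concentration series.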

Experiment [16] addresses human Adenosine A1 Receptor (AdoRA1), ADORA1 (gene 134) (UniProt P30542). As to the kind of experiment: NVS_GPCR_hAdoRA1: NovaScreen (NVS) G Protein-Coupled Receptor Assay for human Adenosine A1 Receptor (AdoRA1) (AID 2283254). Summed up: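 Hum. cortical membranes + radioligand, cmpd 1 h; filtration, scintillation count. Readout = decrease vs DMSO. Primary 25 uM dup; hits → conc. series.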

Experiment [17] is described as follows: NVS_IC_rCaBTZCHL: NovaScreen (NVS) Ion Channel Assay for Calcium Channel, Type L, Benzothiazepine Site (CaBTZCHL) (AID 2283337). In outline: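 Radioligand displacement at the benzothiazepine site using rat cortical membranes; bound label measured by filtration and scintillation counting 1.5 h after dosing. Single-point 25 uM in duplicate, then concentration series; DMSO baseline.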

Records with an inconclusive call do not appear. The source made the active and inactive calls. Rule for the calls: active = hit-call score of the fitted dose curve at least 0.9, where 1 is the maximum; inconclusive = response in the unintended direction; inactive = score below 0.9.

Chain of D(1A) dopamine receptor (Homo sapiens) (P21728 whole entry, looked up): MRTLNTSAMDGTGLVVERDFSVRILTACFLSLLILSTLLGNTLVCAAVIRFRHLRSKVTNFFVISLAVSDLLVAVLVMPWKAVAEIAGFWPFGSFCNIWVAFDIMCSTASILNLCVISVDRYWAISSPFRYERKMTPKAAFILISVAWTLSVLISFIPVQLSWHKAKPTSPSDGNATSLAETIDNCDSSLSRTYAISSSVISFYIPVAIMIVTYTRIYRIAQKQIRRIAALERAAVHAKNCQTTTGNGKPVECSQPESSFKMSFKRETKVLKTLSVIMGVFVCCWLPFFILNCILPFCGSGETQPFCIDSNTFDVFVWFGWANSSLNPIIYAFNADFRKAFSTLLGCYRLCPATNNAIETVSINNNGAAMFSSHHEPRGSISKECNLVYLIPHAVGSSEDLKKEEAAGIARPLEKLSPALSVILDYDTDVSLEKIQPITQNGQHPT
Chain of Muscarinic acetylcholine receptor M2 (Homo sapiens) (P08172 whole entry, looked up): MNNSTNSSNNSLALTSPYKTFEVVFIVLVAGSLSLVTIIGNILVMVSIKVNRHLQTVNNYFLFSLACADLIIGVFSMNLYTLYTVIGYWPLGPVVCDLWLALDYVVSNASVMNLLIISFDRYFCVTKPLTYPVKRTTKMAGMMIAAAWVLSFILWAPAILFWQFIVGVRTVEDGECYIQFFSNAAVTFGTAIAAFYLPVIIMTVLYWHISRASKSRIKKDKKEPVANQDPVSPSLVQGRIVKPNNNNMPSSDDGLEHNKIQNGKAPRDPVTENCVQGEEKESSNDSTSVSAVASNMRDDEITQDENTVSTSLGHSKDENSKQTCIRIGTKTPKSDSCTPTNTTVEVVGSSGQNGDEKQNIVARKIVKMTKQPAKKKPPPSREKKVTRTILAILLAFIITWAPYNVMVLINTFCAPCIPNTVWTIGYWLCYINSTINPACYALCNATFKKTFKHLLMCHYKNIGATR
Chain of Estrogen receptor (Homo sapiens) (P03372 whole entry, looked up, the tested form may be a part): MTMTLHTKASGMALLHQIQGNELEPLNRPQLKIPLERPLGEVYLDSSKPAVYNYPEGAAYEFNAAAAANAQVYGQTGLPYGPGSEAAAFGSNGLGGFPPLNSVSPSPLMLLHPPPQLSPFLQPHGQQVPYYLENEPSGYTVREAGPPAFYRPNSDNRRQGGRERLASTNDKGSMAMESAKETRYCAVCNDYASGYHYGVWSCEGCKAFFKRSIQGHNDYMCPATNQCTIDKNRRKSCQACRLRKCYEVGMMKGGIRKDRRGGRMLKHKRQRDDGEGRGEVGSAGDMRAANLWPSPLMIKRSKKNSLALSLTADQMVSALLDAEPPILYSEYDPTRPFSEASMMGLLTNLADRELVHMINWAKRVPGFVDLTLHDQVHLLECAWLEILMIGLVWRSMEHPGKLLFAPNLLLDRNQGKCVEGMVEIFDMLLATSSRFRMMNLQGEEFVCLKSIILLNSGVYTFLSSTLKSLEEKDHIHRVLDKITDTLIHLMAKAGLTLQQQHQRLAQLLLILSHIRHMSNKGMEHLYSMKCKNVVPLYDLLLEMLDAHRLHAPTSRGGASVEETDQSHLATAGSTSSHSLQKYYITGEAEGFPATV
Chain of human Adenosine A2a Receptor (AdoRA2a), ADORA2A (gene 135) (P29274 whole entry, looked up): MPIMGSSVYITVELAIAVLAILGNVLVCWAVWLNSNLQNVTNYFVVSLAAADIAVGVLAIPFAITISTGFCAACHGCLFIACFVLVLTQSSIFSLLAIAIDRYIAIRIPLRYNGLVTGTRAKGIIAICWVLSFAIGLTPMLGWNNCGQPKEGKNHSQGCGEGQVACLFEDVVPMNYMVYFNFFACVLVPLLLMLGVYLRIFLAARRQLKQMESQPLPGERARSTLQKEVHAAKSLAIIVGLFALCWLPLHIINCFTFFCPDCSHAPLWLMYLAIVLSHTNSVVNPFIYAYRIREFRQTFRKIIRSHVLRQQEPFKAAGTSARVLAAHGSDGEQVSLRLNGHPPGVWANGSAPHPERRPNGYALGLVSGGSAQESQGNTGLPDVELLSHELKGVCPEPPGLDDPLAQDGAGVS
Chain of rat Peripheral-type Benzodiazepine Receptor (PBR), Tspo (gene 24230) (P16257 whole entry, looked up): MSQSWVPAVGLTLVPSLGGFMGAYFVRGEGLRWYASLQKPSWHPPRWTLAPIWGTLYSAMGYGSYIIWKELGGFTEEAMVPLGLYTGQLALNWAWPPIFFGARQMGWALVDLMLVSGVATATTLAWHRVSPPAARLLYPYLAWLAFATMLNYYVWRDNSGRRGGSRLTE
Chain of guinea pig Opioid, Kappa 1 Receptor (OpiateK), OPRK1 (gene 100135587) (P41144 whole entry, looked up): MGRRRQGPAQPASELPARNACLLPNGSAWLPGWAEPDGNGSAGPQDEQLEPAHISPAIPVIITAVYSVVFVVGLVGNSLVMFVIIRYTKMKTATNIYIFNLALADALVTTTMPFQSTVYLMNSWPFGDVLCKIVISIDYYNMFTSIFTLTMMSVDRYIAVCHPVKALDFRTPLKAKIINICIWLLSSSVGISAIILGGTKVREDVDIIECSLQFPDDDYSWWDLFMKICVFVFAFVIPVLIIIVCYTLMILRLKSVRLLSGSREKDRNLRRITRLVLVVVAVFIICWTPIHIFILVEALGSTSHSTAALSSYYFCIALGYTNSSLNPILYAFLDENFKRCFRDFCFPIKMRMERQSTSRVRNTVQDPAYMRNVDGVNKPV
Chain of human Adenosine A1 Receptor (AdoRA1), ADORA1 (gene 134) (P30542 whole entry, looked up): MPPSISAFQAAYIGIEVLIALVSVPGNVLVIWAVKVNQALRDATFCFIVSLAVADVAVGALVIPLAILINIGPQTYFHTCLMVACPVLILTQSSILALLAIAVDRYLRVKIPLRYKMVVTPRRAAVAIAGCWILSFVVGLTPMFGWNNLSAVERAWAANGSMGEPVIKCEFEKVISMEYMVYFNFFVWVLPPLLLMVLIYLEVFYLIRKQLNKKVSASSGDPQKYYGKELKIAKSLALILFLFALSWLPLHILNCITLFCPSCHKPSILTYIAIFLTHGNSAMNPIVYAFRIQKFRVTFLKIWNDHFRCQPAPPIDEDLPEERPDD
Chain of human Neurokinin, NK2 Receptor, TACR2 (gene 6865) (P21452 whole entry, looked up): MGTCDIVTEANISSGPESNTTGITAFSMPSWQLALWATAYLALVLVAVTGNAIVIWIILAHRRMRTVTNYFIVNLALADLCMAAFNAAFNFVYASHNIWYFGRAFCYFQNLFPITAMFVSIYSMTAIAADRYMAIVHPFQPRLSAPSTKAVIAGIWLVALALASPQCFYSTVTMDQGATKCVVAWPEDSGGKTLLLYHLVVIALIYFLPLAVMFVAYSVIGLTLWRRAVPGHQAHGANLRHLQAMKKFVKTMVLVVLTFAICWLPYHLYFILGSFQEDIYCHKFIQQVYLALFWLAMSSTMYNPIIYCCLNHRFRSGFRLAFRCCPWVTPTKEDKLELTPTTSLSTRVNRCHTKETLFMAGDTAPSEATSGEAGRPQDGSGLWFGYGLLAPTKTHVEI
Chain of human Peripheral-type Benzodiazepine Receptor (PBR), TSPO (gene 706) (P30536 whole entry, looked up): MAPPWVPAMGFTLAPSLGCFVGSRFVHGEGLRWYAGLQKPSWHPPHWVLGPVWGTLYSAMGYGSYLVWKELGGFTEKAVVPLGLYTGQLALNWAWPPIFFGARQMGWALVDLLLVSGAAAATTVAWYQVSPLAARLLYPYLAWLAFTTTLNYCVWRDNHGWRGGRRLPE

A word on the AC50: it is the midpoint of the concentration-response curve, whichever way the signal moves. Turning to `O=C=NC1CCC(CC2CCC(N=C=O)CC2)CC1` (centres undefined), the AC50 was 29.3 µM (active) in [1], 9.37 µM (active) in experiment [2] and 4.47 µM (active) in experiment [4]. For the same molecule, the call in experiment [3] was inactive.

For `CNC[C@H](O)c1cccc(O)c1`, the AC50 in [2] was 29.7 µM (active).

`CC(C)c1ccc(C(C)C)cc1`: the outcome in experiment [5] was inactive.

For `Cc1ccc2n[nH]nc2c1`, the molecule was called inactive in experiment [5].

On to `CCCOCC(C)O` (centres undefined), for which the AC50 in experiment [6] was 14.8 µM (active).

As to `BrC1CCC(Br)C(Br)CCC(Br)C(Br)CCC1Br` (centres undefined), the AC50 in [7] is 11.1 µM (active). In [8], the call was inactive.

On to `CSc1nnc(C(C)(C)C)c(=O)[nH]1`, for which the outcome in [9] was inactive.

`CCn1c2ccccc2c2cc(N)ccc21`: the AC50 in experiment [5] is 38.5 µM (active); in experiment [10], 25 µM (active).

`CN(CCOc1ccc(CC2SC(=O)NC2=O)cc1)c1ccccn1` (centres undefined): the AC50 in [2] was 13.2 µM (active); in experiment [7], 1.45 µM (active); in experiment [11] it was 5.39 µM (active); in experiment [12], 12.9 µM (active). In addition, the call in experiment [13] and in [14] was inactive.

For `NC(=O)c1ccccc1Cl`, the result in [15] was inactive.

Regarding `CC(C)=CCC[C@H](C)CC=O`, in [4], the molecule was classed as inactive.

`S=C(S)NCCNC(=S)S`: in [3], the AC50 is 3.54 µM (active).

Consider `Cc1ccc2sc3cccc(C)c3c2c1`, for which, in experiment [6], the molecule was called inactive.

As for `Nc1cc([N+](=O)[O-])ccc1Cl`, the outcome in experiment [15] and in experiment [6] was inactive.

In the case of `c1ccc2sc(SN(C3CCCCC3)C3CCCCC3)nc2c1`, the outcome in experiment [5] was inactive.

With `COc1cc2ncnc(Nc3cccc(Cl)c3)c2cc1OC`, the values for the AC50 in [16] and in [6] were 9.94 µM (active) and 4.36 µM (active), respectively. The call in [11], in [12] and in experiment [17] was inactive.

With `O=C1CCc2ccccc2O1`, the result in experiment [7] was inactive.

Turning to `CCCCCCCCCC=O`, the call in experiment [7], in [13] and in experiment [8] was inactive.

For `Cc1c(Cl)c(=O)oc2cc(O)ccc12`, the outcome in experiment [16] was inactive.

Regarding `O=P(c1ccccc1)(c1ccccc1)c1ccccc1`, the results for the AC50 in experiment [1] and in [4] were 11.4 µM (active) and 8.17 µM (active), respectively. Further, the outcome in experiment [17] was inactive.
